TGFb SMAD3 inh: qHTS for Inhibitors of TGF-b; HepG2 CAGA-GFP TGF-b/SMAD3 reporter, GFP fluorescence, 18 h; TGF-beta stimulated, 500 pg/mL final; Potency, µM (titrated, usually from 46.1 µM), actives largely listed as inhibitors; actives 1.2% (n = 410,000); AID 588855, 2011; further: nearly all actives have a fitted effect of over 65% in size
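Per well, imaged GFP fluorescence of HEPG2 CAGA-GFP cells gives the signal; cells get compound, then TGF-beta (500 pg/mL final), 18 h at 37 degrees C; %Activity versus -TGF-beta and +DMSO controls.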
VP16 counter: VP16 counterscreen qHTS for inhibitors of ROR gamma transcriptional activity; Drosophila S2 Gal4-VP16 UAS-luciferase, luminescence, 20 h; actives 3.5% (n = 310,000); Potency, µM (top dose mostly 53.6 µM), actives largely listed as inhibitors;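 further: Gal4-VP16 expression switched on by copper sulfate through the metallothionein promoter; nearly all actives have a fitted effect of over 50% in size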
RORgamma inh: qHTS for inhibitors of ROR gamma transcriptional activity. Drosophila S2 Gal4-RORgamma UAS-luciferase reporter, 20 h. Potency, µM (doses to about 53.6 µM), actives largely listed as inhibitors. actives 5.4% (n = 310,000); further: nearly all actives have a fitted effect of over 60% in size
Target sequence (P51450 whole entry, looked up, the tested form may be a part): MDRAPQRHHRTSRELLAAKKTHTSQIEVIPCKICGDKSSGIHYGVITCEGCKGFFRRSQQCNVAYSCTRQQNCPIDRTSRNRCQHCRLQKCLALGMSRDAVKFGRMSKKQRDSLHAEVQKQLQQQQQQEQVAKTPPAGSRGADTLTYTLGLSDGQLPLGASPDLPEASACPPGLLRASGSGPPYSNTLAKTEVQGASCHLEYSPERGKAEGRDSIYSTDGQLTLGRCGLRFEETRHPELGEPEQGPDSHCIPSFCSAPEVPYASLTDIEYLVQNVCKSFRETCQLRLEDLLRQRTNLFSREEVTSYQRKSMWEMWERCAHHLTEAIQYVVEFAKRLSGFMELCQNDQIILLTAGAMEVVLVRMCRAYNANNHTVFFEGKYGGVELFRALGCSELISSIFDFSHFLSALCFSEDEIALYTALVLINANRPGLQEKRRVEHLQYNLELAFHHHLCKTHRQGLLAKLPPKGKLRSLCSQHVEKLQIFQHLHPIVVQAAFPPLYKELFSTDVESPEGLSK
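Drosophila Schneider cells stably carrying a metallothionein-driven Gal4 DBD–ROR gamma fusion and a UAS-Photinus luciferase reporter were exposed to compound for 1 hr, then induced with copper sulfate (700 uM final) for 20 hr at ambient temperature before luminescence reading.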
ATXN2 expr inh: Primary qHTS for Inhibitors of ATXN expression. AID 1745845, 2022. actives 0.72% (n = 360,000). HEK-293 ATXN2-luciferase reporter, luminescence, 24 h. Potency, µM (doses to about 57 µM), actives largely listed as inhibitors; further: nearly all actives have a fitted effect of over 55% in size
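qHTS (up to 57 uM final) was run with 24 h compound exposure of reporter cells at 37 °C. Each well was multiplexed: SteadyGlo luminescence measured ATXN2-luciferase expression after a fluorogenic Gly-Phe-AFC viability readout (25 uM final).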
S2 tox: Viability Counterscreen for Primary qHTS for Inhibitors of ATXN expression; S2 cells (HEK-293 line with an ATXN2-luciferase reporter) viability, CellTiter-Fluor protease fluorescence, 24 h; Potency, µM (highest dose often 56.7 µM), most hits filed as cytotoxic; actives 0.49% (n = 400,000); AID 651635, 2014; further: nearly all actives have a fitted effect of over 40% in size
HepG2 tox: qHTS for Inhibitors of TGF-b: Cytotox Counterscreen; AID 588856, 2011; Potency, µM (titrated, usually from 46.1 µM), actives largely listed as cytotoxic; actives 0.76% (n = 410,000); HepG2 CAGA-GFP viability, ATP luminescence, 18 h
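CellTiter-Glo luminescence gave cytotoxicity after 18 hours at 37 degrees C. The cells were HepG2 CAGA-GFP in 1% FBS DMEM, stimulated with 500 pg/mL TGF-beta after compound addition. %Activity was normalised to no-cell wells (complete cell-killing) and DMSO (no toxicity), and curves were fitted and classified.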
A number is an active result; 0 = inactive; ? = inconclusive; - = no result given; ! = not confirmed by another sample; [ ] = dose if it differs, or a comment. Sampled rows, rich in hits. Any-hit rate of the full collection: about 6.3%. The call rests on the fitted dose curve; in most records, active means well fitted curve in the direction sought with a large enough effect; inconclusive means small, poorly fitted or top-dose-only effect, or another doubt; inactive means no such curve, though single readings can be large; an effect the other way counts as inactive or inconclusive.

SMILES	TGFb SMAD3 inh	VP16 counter	RORgamma inh	ATXN2 expr inh	S2 tox	HepG2 tox
CCc1ccc(OCC(=O)NC(=S)Nc2ccc(F)cc2)c(Br)c1	0	0	0	0	?	0
CCCCCCCn1c(=O)c(C(=O)OC)c(N)c2ccccc21	13µM	1.3µM	1.8µM	?	?	0
O=C(Nc1nnc(-c2ccccc2Cl)o1)c1ccc(S(=O)(=O)N2CCCCCC2)cc1	?	0.4µM	0.45µM	?	?	0
CCc1nc2cc(C(=O)N3CCCN(C=O)CC3)cc(NC(=O)c3ccccc3OC)c2n1C	-	-	-	-	0	-
c1ccc(C2Nc3ccccc3-c3nc4ccccc4n32)nc1 (configuration not stated)	0	0	8.9µM	0	0	0
COc1cc(C(=O)OCC(=O)Nc2nnc(-c3ccccc3)o2)cc(OC)c1OC	0	-	-	0	0	0
N/C(=N\c1nc2ccccc2o1)NC(=O)c1ccccc1	0	0	7.1µM	0	0	0
CC1=NN(C(=O)c2ccccc2Cl)C(O)(c2cccnc2)C1 (configuration not stated)	0	?	?	0	0	0
Clc1cccc(Cl)c1/C=C/c1nc2ccccc2[nH]1	?	?	11µM	0	?	0
O=C(NC1CCCC1)c1ccc(CSc2nc3ccncc3n2Cc2cccc(F)c2)cc1	?	-	-	0	?	0
CCn1c(NC(=O)/C=C/c2ccc(F)cc2)nc2ccccc21	0	?	1.3µM	0	0	0
CCC[C@H]1COCCS(=O)(=O)N1Cc1cccc(F)c1	0	-	-	-	-	0
Cc1nc(N2CCOCC2)c2nc(-c3ccccc3)n(CC3CCN(C)CC3)c2n1	-	0	0	-	-	-
CC(C)Oc1cccc(-c2cc(C(=O)N3CCN(c4ncccn4)CC3)c3ccccc3n2)c1	-	11µM	0	-	-	-
CC(C)CC(=O)NC(=S)Nc1ccc(CN2CCOCC2)cc1	0	0	4.5µM	0	0	0
CCCn1c2ccccc2c2cnn(CC(=O)NCc3ccccc3Cl)c(=O)c21	0	-	-	0	0	0
Cc1c2cnn(CC(=O)Nc3cccc(C(F)(F)F)c3)c(=O)c2c(C)n1Cc1ccccc1Cl	0	-	-	-	-	0
CCOC(=O)c1nn(-c2ccccc2)cc1O	0	0	0	-	0	0
COc1cc(=O)n2c(c1C(=O)NC(C)c1ccco1)CCN(C(=O)c1ccccc1SC)CC2 (configuration not stated)	-	-	-	-	0	-
O=S(=O)(NCc1nnc2n1CCN(Cc1ccccc1Cl)CC2)c1ccccc1	-	-	-	-	0	-
CC(C)(C)OC(=O)NCCCC[C@H](NC(=O)c1[nH]cnc1C(=O)N[C@@H](Cc1ccccc1)C(=O)OCc1ccccc1)C(=O)OC(C)(C)C	?	-	-	0	?	0
CCCC(=O)N(CCc1ccc(OC)cc1)Cc1nc2ccccc2c(=O)[nH]1	0	?	10µM	0	0	0
CC(C)Oc1ccc(Cc2cnc(=S)[nH]c2N)cc1	0	0	11µM	-	?	0
COc1ccc(NS(=O)(=O)c2ccc(-c3cnc(C4CC4)o3)cc2)cc1OC	0	7.1µM	?	-	0	0
COc1ccc(N2C(=O)CC(Sc3nnnn3-c3ccc(F)cc3)C2=O)cc1 (configuration not stated)	?	0[10 µM]	11µM	0	?	0
SMILES	TGFb SMAD3 inh	VP16 counter	RORgamma inh	ATXN2 expr inh	S2 tox	HepG2 tox
CC(C)c1c(C(=O)N/N=C/C=C/c2ccccc2)nnn1-c1nonc1N	0	5.6µM	4.5µM	-	0	0
Cc1ccc2scc(N3CCCCC3C)c(=O)c2c1 (configuration not stated)	0	-	-	0	?	0
COc1ccc(/C=N/Nc2nc(Nc3ccccc3)nc(N3CCCC3)n2)cc1	?	0	2.82µM	0	0	0
O=C(O)c1ccc(S(=O)(=O)N2CCCc3ccccc32)cc1	0	0	0	0	0	0
Nc1nc(Nc2ccccc2)nc2ccccc12	0	?	?	0	0	0
COc1cccc(CNC2CCCC2)c1	0	0	0	0	0	0
CCc1nc2c(OCc3ccc(C#N)cc3)cccn2c1N(C)C(=O)c1ccc(C)cc1	0	-	-	0	0	0
Cc1ccccc1NC(=O)Cc1nc(COC(=O)c2ccc(NC(N)=O)cc2)cs1	0	-	-	0	0	0
Cc1ccccc1OCC(=O)NNC(=S)NC(=O)c1ccco1	0	?	13µM	?	0	0
Cc1ccc2nc(-c3ccc(SCC(=O)Nc4nnc(C)s4)nc3)[nH]c2c1	11.2µM	?	0[10 µM]	?	-	12.6µM
COc1ccc(-c2cc(C(F)(F)F)c3c(n2)sc2c(O)cc(=O)[nH]c23)c(OC)c1	0	0	0[10 µM]	0	0	2.2µM
CCCNC(=S)Nc1ccccc1	0	?	10µM	-	0	0
O=C(Nc1ccc(F)c(Cl)c1)c1ccc2c(Cl)c3c(nc2c1)CCCC3	0	-	-	0	0	0
CSc1nnc(NC(=O)c2ccc3c(c2)OCO3)s1	0	4.5µM	2.5µM	?	0	0
O=C(NC1CCCC1)c1ccc(CSc2nc3ccncc3n2Cc2ccc(F)cc2)cc1	7.9µM!	0	0	?	?	0
CCc1c(C)nc2ncnn2c1NCCc1ccccc1	0	?	?	0	?	0
O=C(Nc1ccc(CN2CCOCC2)cc1)c1ccc(Br)cc1	0	0	0	0	0	0
CCOC(=O)c1ccc(N2CN(CCc3ccccc3)CNC2=S)cc1	0	?	?	0	?	0
O=S(=O)(NC(=S)c1ccccc1)c1ccc(F)cc1	0	?	11µM	0	0	0
CC1CCCC=CC2CC(OC(=O)CN(C)C)CC2C(O)C=CC(=O)O1 (configuration not stated)	?	-	-	?	?	0
O=C(N/N=C/c1ccc(-c2ccccc2[N+](=O)[O-])o1)[C@H]1C[C@@H]1c1ccccc1	0	11µM	?	0	0	0
CCNC(=S)N=Nc1c(O)[nH]c2ccc([N+](=O)[O-])cc12	0	11µM	2µM	-	?	0
Cc1ccc(-c2nc(Nc3cccc(C)c3)sc2CC(=O)O)cc1	0	0	11.2µM	0	0	0
O=C1Oc2ccccc2C(=O)C1C(CC(O)c1ccc(-c2ccc(Br)cc2)cc1)c1ccccc1 (configuration not stated)	-	0	?	-	-	-
CC/C=C(\C(=O)N[C@@H]1C(=O)N2C(C(=O)OCOC(=O)C(C)(C)C)=C(COC(N)=O)CS[C@H]12)c1csc(N)n1	-	-	-	0	0	-
O=C(NCc1nnc2n1CCN(Cc1cc3c(cc1Cl)OCO3)CC2)C1CCOC1 (configuration not stated)	-	-	-	-	0	-

Assay outcomes (PubChem)
